The source of these data is PubChem BioAssay (NCI).

The panel holds about 83,000 compounds, 20% with a hit somewhere; the sample as a whole holds those more often.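 Assay: single dose, 48 h. Readout: percent growth (0 = no net growth; negative = cell death). Active: <10.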 A number with no mark means an inactive call. Activity calls are given as the source filed them.

What all share (experiment): NCI-60 one-dose screen, 48 h (100 = growth as untreated, 0 = no growth, -100 = all killed)
One test relates to NCI-H23 lung. The settings on record: 10 µM unless noted.
Another test relates to NCI-H226 lung. As to conditions: 10 µM unless noted.
The next test deals with NCI-H322M lung. The settings on record: 10 µM unless noted.
Another test relates to NCI-H460 lung. As to conditions: 10 µM unless noted.
The next test relates to HOP-92 NSCLC. As to conditions: 10 µM.
The next test deals with NCI-H522 lung. The settings on record: 10 µM.
In another test the test system is A549/ATCC NSCLC. The settings on record: 10 µM unless noted.
The subject of the next test is 786-0 renal. The settings on record: 10 µM unless noted.
The test system of a further test is COLO 205 colon. The settings on record: 10 µM unless noted.
In another test the test system is DU-145 prostate. The settings on record: 10 µM unless noted.
A further test relates to K-562 leukemia. As to conditions: 10 µM unless noted.
A further test deals with MDA-MB-231 breast. As to conditions: 10 µM unless noted.
In another test the test system is RXF 393 renal. As to conditions: 10 µM unless noted.
In a further test the test system is SF-268 CNS. The settings on record: 10 µM unless noted.
For the next test, the system named is SF-295 CNS. As to conditions: 10 µM unless noted.
The test system of the next test is SF-539 CNS. The settings on record: 10 µM unless noted.
Another test deals with UACC-257 melanoma. As to conditions: 10 µM unless noted.
The next test deals with MALME-3M melanoma. The settings on record: 10 µM unless noted.
The subject of a further test is M14 melanoma. The settings on record: 10 µM unless noted.

Turning to `COc1ccc2c(c1)/C(=C/c1c(-c3cc(OC)c(OC)c(OC)c3)nc3sccn13)C(=O)N2`, the growth in the test with NCI-H23 lung was 99.1%; in the test with NCI-H226 lung, 97%; in the test with NCI-H322M lung, 92.3%; in the test with NCI-H460 lung, 108%; in the test on HOP-92 NSCLC, 31.7%; with NCI-H522 lung, 86.5%. Besides, the growth in the test with A549/ATCC NSCLC is 110%; in the test with 786-0 renal, 95.7%; with COLO 205 colon it was 107%; in the test on DU-145 prostate, 88%; in the test with K-562 leukemia, 87.3%; in the test on MDA-MB-231 breast it was 66.1%. For the same compound, the growth is 82.4% with RXF 393 renal; 107% in the test with SF-268 CNS; 93.2% in the test with SF-295 CNS; 91.9% in the test with SF-539 CNS; 101% in the test on UACC-257 melanoma.

In the case of `COc1ccc(/C=C/C(=O)/C=C/c2cc3ccccc3[nH]c2=O)cc1`, the growth in the test on NCI-H23 lung was 70.4%; in the test on NCI-H226 lung, 90.9%; in the test on NCI-H322M lung, 109%; with NCI-H460 lung, 92.7%; in the test with HOP-92 NSCLC, 89.8%; in the test on NCI-H522 lung it was 48.8%. Besides, the growth in the test on A549/ATCC NSCLC was 51.3%; in the test with 786-0 renal it was 93.1%; in the test on COLO 205 colon, 55.8%; with DU-145 prostate it was 81.2%; with K-562 leukemia it was 4.13% (active); in the test with MALME-3M melanoma, 32.6%. The growth with MDA-MB-231 breast is 64.5%; in the test on RXF 393 renal, 30.6%; in the test with SF-268 CNS, 47.8%; in the test on SF-295 CNS it was 104%; in the test on UACC-257 melanoma, 74.8%; with M14 melanoma, 72.9%.

`Cc1sc(NC(=O)c2ccc(C(C)(C)C)cc2)c(C(=O)O)c1C`: the growth in the test on NCI-H23 lung is 62.9%; in the test on NCI-H226 lung it was 92.3%; with NCI-H322M lung, 97.3%; in the test on NCI-H460 lung, 50.9%; in the test on HOP-92 NSCLC it was 66.3%; in the test on NCI-H522 lung it was 56.3%. The growth in the test on A549/ATCC NSCLC was 24.4%; with 786-0 renal it was 73.8%; with COLO 205 colon, 55.6%; with DU-145 prostate, 61.6%; in the test with K-562 leukemia, 38.1%; in the test with MALME-3M melanoma, 111%. In addition, the growth in the test with MDA-MB-231 breast was 105%; in the test with RXF 393 renal it was 114%; in the test on SF-268 CNS it was 88.1%; with SF-295 CNS, 35.7%; with SF-539 CNS, 65.8%; in the test on UACC-257 melanoma, 101%. Moreover, the growth with M14 melanoma is 107%.

For the compound `CCn1cc(C(=O)O)c(=O)c2cc(F)c(N3CCN(S(=O)(=O)c4ccc(Cl)cc4)CC3)cc21`, the growth with NCI-H23 lung is -7.07% (active); in the test with NCI-H226 lung, 60.1%; with NCI-H322M lung it was 45.9%; with NCI-H460 lung it was 5.92% (active); with HOP-92 NSCLC, -4.17% (active); in the test on NCI-H522 lung, 8.39% (active). The growth is 14.6% with A549/ATCC NSCLC; 23.7% in the test on 786-0 renal; 12.1% with COLO 205 colon; 31.7% with DU-145 prostate; 21.4% in the test with K-562 leukemia; 23.8% in the test with MALME-3M melanoma. In addition, the growth in the test with MDA-MB-231 breast was 41.1%; in the test on RXF 393 renal it was 13.4%; with SF-268 CNS it was 22.7%; in the test on SF-295 CNS, 3.94% (active); in the test with SF-539 CNS, 21.7%; in the test with UACC-257 melanoma, 29%. In the test on M14 melanoma, the growth was 18.9%.

On to `CC(C)OC(=O)c1ccc2n1CCCc1cnc(Nc3ccccc3)nc1-2`, for which the growth with NCI-H23 lung was 67%; in the test with NCI-H226 lung, 84.4%; with NCI-H322M lung, 116%; in the test on NCI-H460 lung it was 86.6%; with HOP-92 NSCLC, 75.6%; in the test with NCI-H522 lung it was 63.3%. The growth is 74.4% in the test with A549/ATCC NSCLC; 83.3% with 786-0 renal; 86% in the test on COLO 205 colon; 87.2% in the test on DU-145 prostate; 43.6% in the test with K-562 leukemia; 55.4% in the test on MALME-3M melanoma. Also, the growth with MDA-MB-231 breast is 78%; in the test with RXF 393 renal, 91.2%; with SF-268 CNS it was 94.4%; in the test on SF-295 CNS, 76.1%; with SF-539 CNS, 86.1%; in the test with UACC-257 melanoma, 82.8%. The growth in the test with M14 melanoma was 89.6%.

As for `CCOC(=O)c1c2c(cn1Cc1ccccc1)-c1oncc1CC2`, the growth was 106% with NCI-H23 lung; 79.4% in the test on NCI-H226 lung; 92.8% in the test on NCI-H322M lung; 112% in the test on NCI-H460 lung; 61.8% with HOP-92 NSCLC; 99% in the test on NCI-H522 lung. Further, the growth in the test with A549/ATCC NSCLC was 95.1%; in the test with 786-0 renal, 83.9%; in the test with COLO 205 colon it was 123%; in the test with DU-145 prostate, 107%; in the test with K-562 leukemia it was 101%; in the test with MALME-3M melanoma, 114%. Moreover, the growth in the test on MDA-MB-231 breast is 90.6%; in the test on RXF 393 renal, 93.3%; with SF-268 CNS, 83.6%; in the test with SF-295 CNS, 98.5%; in the test with SF-539 CNS, 86%; in the test on UACC-257 melanoma, 112%. Besides, the growth in the test with M14 melanoma was 111%.

In the case of `CC(=O)OCC1O[C@@H](OC(C)=O)[C@@H](NC(=O)NS(=O)(=O)c2ccccc2)C(OC(C)=O)[C@@H]1OC(C)=O` (stereo partly drawn), the growth in the test with NCI-H23 lung was 113%; with NCI-H226 lung, 99.7%; in the test on NCI-H322M lung, 98.7%; with NCI-H460 lung, 117%; in the test on HOP-92 NSCLC it was 97.9%; with NCI-H522 lung, 96%. The growth is 106% with A549/ATCC NSCLC; 98.3% in the test on 786-0 renal; 120% with COLO 205 colon; 108% in the test on DU-145 prostate; 94.6% in the test with K-562 leukemia; 103% in the test on MALME-3M melanoma. Besides, the growth is 105% in the test with MDA-MB-231 breast; 108% in the test with RXF 393 renal; 100% with SF-268 CNS; 94.4% in the test on SF-295 CNS; 97.2% with SF-539 CNS; 118% in the test on UACC-257 melanoma. The growth in the test with M14 melanoma was 108%.

Regarding `O=C(N/N=C/c1ccccc1Cl)c1cccc2ccccc12`, the growth in the test on NCI-H23 lung is 97.9%; in the test with NCI-H226 lung it was 99.7%; with NCI-H322M lung, 108%; in the test on NCI-H460 lung it was 98.9%; in the test on HOP-92 NSCLC, 94.8%; in the test with NCI-H522 lung it was 84.5%. Moreover, the growth in the test on A549/ATCC NSCLC was 97.5%; with 786-0 renal, 105%; with COLO 205 colon, 114%; with DU-145 prostate, 115%; in the test on K-562 leukemia, 93.7%; in the test with MALME-3M melanoma, 97.9%. For the same compound, the growth with MDA-MB-231 breast was 105%; in the test on RXF 393 renal it was 110%; in the test on SF-268 CNS, 104%; in the test with SF-295 CNS, 99.7%; in the test on SF-539 CNS it was 108%; in the test on UACC-257 melanoma, 111%. In the test on M14 melanoma, the growth was 106%.

As to `CCOc1ccc2nc3ccc(Cl)cc3nc2c1`, the growth with NCI-H23 lung is 65.4%; in the test with NCI-H226 lung, 81.3%; in the test with NCI-H322M lung, 96.6%; in the test with NCI-H460 lung, 95.9%; with HOP-92 NSCLC, 73.9%; in the test on NCI-H522 lung, 76.9%. Also, the growth with A549/ATCC NSCLC is 94.9%; with 786-0 renal it was 81.1%; in the test on COLO 205 colon, 114%; in the test with DU-145 prostate, 92.2%; with K-562 leukemia, 52.8%; in the test on MALME-3M melanoma, 127%. Further, the growth with MDA-MB-231 breast was 106%; with RXF 393 renal, -13% (active); in the test on SF-268 CNS, 107%; with SF-295 CNS, 110%; in the test with SF-539 CNS, 92.7%; in the test with UACC-257 melanoma, 101%. For the same compound, the growth in the test on M14 melanoma is -100% (active).
